Drawing on PubChem BioAssay (EPA / NIEHS), this text covers outcome and AC50 for 20 compounds.

Inconclusive results are not listed. Activity calls are given as the source filed them. The calls were made as follows: active = hit-call score of the fitted dose curve at least 0.9, where 1 is the maximum; inconclusive = response in the unintended direction; inactive = score below 0.9.

Sequence of human p21 Activated Kinase 4 (PAK4), PAK4 (gene 10298) (O96013 whole entry, looked up): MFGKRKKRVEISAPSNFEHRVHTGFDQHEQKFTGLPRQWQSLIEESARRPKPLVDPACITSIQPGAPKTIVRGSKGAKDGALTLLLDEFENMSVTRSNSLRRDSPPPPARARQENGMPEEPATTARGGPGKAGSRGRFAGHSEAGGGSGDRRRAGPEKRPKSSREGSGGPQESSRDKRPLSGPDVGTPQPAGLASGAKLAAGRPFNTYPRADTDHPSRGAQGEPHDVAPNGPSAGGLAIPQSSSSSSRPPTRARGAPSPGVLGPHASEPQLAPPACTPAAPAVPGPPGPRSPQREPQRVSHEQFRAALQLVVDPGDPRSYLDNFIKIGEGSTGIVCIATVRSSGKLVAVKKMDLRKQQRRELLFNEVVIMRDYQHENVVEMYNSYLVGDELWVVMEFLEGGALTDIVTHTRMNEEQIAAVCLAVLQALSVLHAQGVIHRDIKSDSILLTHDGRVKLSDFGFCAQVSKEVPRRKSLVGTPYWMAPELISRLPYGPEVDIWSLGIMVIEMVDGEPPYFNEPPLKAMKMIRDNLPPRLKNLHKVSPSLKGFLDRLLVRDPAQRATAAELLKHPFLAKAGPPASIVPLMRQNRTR

The first assay deals with human p21 Activated Kinase 4 (PAK4), PAK4 (gene 10298) (UniProt O96013). In words: NVS_ENZ_hPAK4: NovaScreen (NVS) Enzymatic Assay for human p21 Activated Kinase 4 (PAK4) (AID 2283189). Put shortly:
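Cell-free recombinant human PAK4 activity assay; fluorescent substrate and product separated by electrophoretic mobility shift, read 1 h after dosing. Initially tested in duplicate at 25 uM, relative to DMSO baseline.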
For the compound `C[C@]12C=CC3=C4CCC(=O)C=C4CC[C@H]3[C@@H]1CC[C@@H]2O`, the call was inactive.
The same measure, in the same setting: the same measure for `COc1cc(C=O)cc2c1[C@H](COC(N)=O)[C@]1(OC(C)=O)ON2C[C@H]2[C@@H]1N2C(C)=O`: “inactive”; for `Cn1cc(-c2ccccc2)c(=O)c(-c2cccc(C(F)(F)F)c2)c1`: “inactive”; for `Cc1cc(N=Nc2ccccc2C)ccc1N`: “inactive”.

Another assay deals with human Matrix Metalloproteinase-9 (MMP9), MMP9 (gene 4318) (UniProt P14780). Description: NVS_ENZ_hMMP9: NovaScreen (NVS) Enzymatic Assay for human Matrix Metalloproteinase-9 (MMP9) (AID 2283190).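 Also: cell-free recombinant MMP9 protease activity read by fluorescent substrate signal; active means inhibition seen as loss of fluorescence signal versus DMSO.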 The method in brief: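 Cell-free recombinant MMP9 enzyme activity measured by fluorescence intensity 1 h after dosing. Primary screen in duplicate at 25 uM, actives followed in concentration series; loss of signal relative to DMSO.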
Sequence of human Matrix Metalloproteinase-9 (MMP9), MMP9 (gene 4318) (P14780 whole entry, looked up): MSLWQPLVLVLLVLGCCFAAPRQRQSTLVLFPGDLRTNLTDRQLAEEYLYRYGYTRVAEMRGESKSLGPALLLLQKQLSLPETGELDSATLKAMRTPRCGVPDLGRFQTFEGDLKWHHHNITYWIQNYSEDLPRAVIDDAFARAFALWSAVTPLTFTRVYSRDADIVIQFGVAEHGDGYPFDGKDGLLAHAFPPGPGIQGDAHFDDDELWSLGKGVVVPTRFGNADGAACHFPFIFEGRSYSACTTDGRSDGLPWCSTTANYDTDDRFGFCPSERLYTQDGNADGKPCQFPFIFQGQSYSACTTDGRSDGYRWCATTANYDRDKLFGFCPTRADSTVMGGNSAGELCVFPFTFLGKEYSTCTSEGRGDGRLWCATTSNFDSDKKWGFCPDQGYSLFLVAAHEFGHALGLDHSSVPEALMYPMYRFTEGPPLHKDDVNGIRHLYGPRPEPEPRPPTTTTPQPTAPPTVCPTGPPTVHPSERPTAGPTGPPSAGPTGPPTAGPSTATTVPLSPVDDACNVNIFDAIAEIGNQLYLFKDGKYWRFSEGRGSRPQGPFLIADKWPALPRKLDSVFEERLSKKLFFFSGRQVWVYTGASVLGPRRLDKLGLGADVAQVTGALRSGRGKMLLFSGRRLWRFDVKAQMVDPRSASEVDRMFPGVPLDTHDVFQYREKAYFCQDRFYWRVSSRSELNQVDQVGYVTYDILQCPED
On to `O=Cc1ccco1`, for which the compound was called inactive.
Same read-out and setting: the same measure for `C1=Cc2cccc3cccc1c23`: “inactive”; for `c1ccc(C2CO2)cc1` (stereo not drawn): “inactive”.
The same measure, in the same setting: the same measure for `O=[N+]([O-])c1ccc(Oc2ccc(Cl)cc2Cl)cc1`: “inactive”.

For another assay, the target named is human Phosphodiesterase 4A1 (PDE4A1), PDE4A (gene 5141) (UniProt P27815). In words: NVS_ENZ_hPDE4A1: NovaScreen (NVS) Enzymatic Assay for human Phosphodiesterase 4A1 (PDE4A1) (AID 2283191). Put shortly: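 Cell-free recombinant human PDE4A1 with fluorescent substrate; product separated by electrophoretic mobility shift, 1 h. Screened at 25 uM, then up to 50 uM in concentration-response; loss of signal fitted against DMSO.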
Sequence of human Phosphodiesterase 4A1 (PDE4A1), PDE4A (gene 5141) (P27815 whole entry, looked up): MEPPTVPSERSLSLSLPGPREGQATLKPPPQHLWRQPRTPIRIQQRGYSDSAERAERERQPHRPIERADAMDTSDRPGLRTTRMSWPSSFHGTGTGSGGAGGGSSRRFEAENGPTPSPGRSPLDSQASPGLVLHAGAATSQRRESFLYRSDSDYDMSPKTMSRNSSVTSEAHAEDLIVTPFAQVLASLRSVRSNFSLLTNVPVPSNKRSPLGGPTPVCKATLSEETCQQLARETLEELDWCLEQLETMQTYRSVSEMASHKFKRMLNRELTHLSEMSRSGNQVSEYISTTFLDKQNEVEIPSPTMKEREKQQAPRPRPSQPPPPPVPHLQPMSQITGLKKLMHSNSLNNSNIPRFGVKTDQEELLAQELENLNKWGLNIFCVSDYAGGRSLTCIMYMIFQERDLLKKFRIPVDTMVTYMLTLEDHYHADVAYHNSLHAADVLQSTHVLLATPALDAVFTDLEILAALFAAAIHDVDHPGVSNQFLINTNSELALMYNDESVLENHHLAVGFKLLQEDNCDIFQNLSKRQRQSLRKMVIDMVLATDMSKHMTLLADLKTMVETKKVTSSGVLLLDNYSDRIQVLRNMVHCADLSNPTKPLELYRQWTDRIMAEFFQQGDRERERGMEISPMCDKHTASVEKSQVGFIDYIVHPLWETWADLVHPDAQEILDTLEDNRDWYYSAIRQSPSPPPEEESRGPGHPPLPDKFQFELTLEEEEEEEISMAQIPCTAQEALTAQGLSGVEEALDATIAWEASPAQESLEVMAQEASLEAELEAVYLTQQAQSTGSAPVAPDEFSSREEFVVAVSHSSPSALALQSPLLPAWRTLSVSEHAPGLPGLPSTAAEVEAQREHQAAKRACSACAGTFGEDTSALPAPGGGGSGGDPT
Turning to `CC(C)(C)OOC(C)(C)CCC(C)(C)OOC(C)(C)C`, the result was inactive.
For `O=C(Oc1ccc(Br)cc1)N1CCN2CCC1CC2`, the result was inactive.
The same measure, in the same setting: the same measure for `CS(=O)(=O)NC(=O)c1cc(Oc2ccc(C(F)(F)F)cc2Cl)ccc1[N+](=O)[O-]`: “inactive”; for `CN(C)c1ccc(C(=O)c2ccc(N(C)C)cc2)cc1`: “inactive”.

Another assay addresses human Phosphodiesterase 5 (PDE5), PDE5A (gene 8654) (UniProt O76074). Description: NVS_ENZ_hPDE5: NovaScreen (NVS) Enzymatic Assay for human Phosphodiesterase 5 (PDE5) (AID 2283194). The method in brief: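 Recombinant human PDE5 with specific substrate, read 1 h after dosing by fluorescence with electrophoretic mobility-shift separation of substrate and product. Initial single-concentration duplicate screen at 25 uM, actives followed in concentration series; loss of activity versus DMSO.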
Regarding `c1ccc(C2CO2)cc1` (stereo not drawn), the compound was classed as inactive.
The same measure, in the same setting: the same measure for `CCCSC(=O)N(CCC)CCC`: “inactive”.
With `C[C@]12C=CC3=C4CCC(=O)C=C4CC[C@H]3[C@@H]1CC[C@@H]2O`, the concentration at half-maximal activity (AC50) (in general, the concentration at which the activity in the assay is half-maximal) is 25 µM (active).
On the same count and under the same terms, with `CN(C)c1ccc(C(=O)c2ccc(N(C)C)cc2)cc1` the figure was 29.1 µM (active); with `Nc1ccc(Cl)cc1N`, 12.6 µM (active).

Another assay deals with PPP2CA (gene 5515) (UniProt P67775). Description: NVS_ENZ_hPPP2CA: NovaScreen (NVS) Enzymatic Assay for human Protein Phosphatase 2 Aatalytic subunit Alpha (PPP2CA) (AID 2283199). The method in brief: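 Recombinant human PPP2CA with fluorescent substrate; product separated from substrate by electrophoretic mobility shift, read 1.33 h after dosing. Duplicate single-point at 25 uM, then singleton concentration-response up to 50 uM; loss of signal versus DMSO.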
Sequence of PPP2CA (gene 5515) (P67775 whole entry, looked up): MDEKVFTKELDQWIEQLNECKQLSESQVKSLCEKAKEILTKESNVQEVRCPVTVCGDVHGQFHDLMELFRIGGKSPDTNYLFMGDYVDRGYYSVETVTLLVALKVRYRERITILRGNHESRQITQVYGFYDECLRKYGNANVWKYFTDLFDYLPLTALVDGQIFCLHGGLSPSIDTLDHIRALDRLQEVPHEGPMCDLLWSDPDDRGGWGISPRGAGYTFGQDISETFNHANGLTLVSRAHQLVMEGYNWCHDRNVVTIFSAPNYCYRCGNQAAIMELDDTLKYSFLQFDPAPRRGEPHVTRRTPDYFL
`CC(C)(OOC(C)(C)c1ccccc1)c1ccccc1`: the outcome was inactive.
On the same count and under the same terms, with `CCC12COCN1COC2` the entry was “inactive”; with `Nc1ccc([N+](=O)[O-])cc1`, “inactive”.

The target of the next assay is Tyrosine-protein phosphatase non-receptor type 12 (Homo sapiens) (UniProt Q05209). Description: NVS_ENZ_hPTPN12: NovaScreen (NVS) Enzymatic Assay for human Protein Tyrosine Phosphatase Non-receptor Type 12 (PTPN12) (AID 2283204). The method in brief: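 Single-concentration duplicates (25 uM) preceded singleton concentration-response up to 50 uM for chemicals passing threshold. Cell-free recombinant PTPN12 activity was read 1.33 h after dosing via fluorescence after mobility-shift separation; loss of signal versus DMSO.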
Sequence of Tyrosine-protein phosphatase non-receptor type 12 (Homo sapiens) (Q05209 whole entry, looked up): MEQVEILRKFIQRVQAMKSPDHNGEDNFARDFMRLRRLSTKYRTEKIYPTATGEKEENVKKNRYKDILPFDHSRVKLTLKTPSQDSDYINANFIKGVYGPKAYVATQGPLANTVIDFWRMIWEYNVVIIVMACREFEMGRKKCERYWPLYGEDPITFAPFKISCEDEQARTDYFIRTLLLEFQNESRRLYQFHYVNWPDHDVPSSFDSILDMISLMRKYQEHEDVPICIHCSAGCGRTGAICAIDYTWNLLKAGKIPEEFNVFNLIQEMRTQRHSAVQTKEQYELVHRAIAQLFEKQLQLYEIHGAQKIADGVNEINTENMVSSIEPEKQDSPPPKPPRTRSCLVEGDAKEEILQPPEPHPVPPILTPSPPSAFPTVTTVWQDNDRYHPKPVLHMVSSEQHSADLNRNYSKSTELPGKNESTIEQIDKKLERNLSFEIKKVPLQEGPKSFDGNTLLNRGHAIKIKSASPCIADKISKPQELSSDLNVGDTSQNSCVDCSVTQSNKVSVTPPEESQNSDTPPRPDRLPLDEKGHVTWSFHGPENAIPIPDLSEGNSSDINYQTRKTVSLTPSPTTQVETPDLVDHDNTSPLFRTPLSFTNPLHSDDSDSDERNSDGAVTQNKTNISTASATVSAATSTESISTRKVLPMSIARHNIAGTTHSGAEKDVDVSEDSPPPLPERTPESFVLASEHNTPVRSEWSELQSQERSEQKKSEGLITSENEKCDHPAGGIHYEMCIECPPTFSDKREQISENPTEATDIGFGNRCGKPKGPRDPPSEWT
For the compound `Oc1ccc2ccc3cccc4ccc1c2c34`, the concentration at half-maximal activity (AC50) was 1.22 µM (active).
The same measure, in the same setting: the same measure for `OCCCBr`: 25 µM (active).
For `CO[C@@H]1[C@H](OC(=O)NC(=O)CCl)CC[C@]2(CO2)[C@H]1[C@@]1(C)O[C@@H]1CC=C(C)C`, the result was inactive.
